According to PubChem BioAssay (NCI):
Compounds without any hit were thinned out: in the full panel of roughly 83,000, 20% have a hit.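 Negative percent growth values reflect cell death: -40 means 40% of the cells present at the start died, and -100 means all died.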 Values without a mark were called inactive. Activity calls are given as the source filed them. How the source made its calls: active means growth percent below 10; inactive means the rest.

What follows are molecules tested on A498 renal (assay: NCI-60 one-dose screen, 48 h (100 = growth as untreated, 0 = no growth, -100 = all killed)). Conditions: 10 µM unless noted.
For `COC(=O)[C@]12CC[C@@H](C)[C@H](C)[C@@H]1C1=CC[C@@H]3[C@@]4(C)C[C@@H](OC(C)=O)[C@H](O)[C@@](C)(COC(C)=O)[C@@H]4[C@H](O)C[C@@]3(C)[C@]1(C)CC2`, the growth was -94.4% (active). `N#Cc1c(-c2ccco2)nc2c(c(-c3ccccc3)nn2-c2ccccc2)c1-c1ccc(O)cc1` gave a growth of 90.9%. Work on `CC(=O)c1c(C)[nH]c(-c2nc3ccc(N4CCN(C)CC4)cc3[nH]2)c1-c1ccc2c(c1)OCCO2` yielded a growth of 45.5%. `COc1ccc(C(=O)c2ccc(C)cc2)c(OC)c1OC` was tested, and the growth was 70.1%. Molecule `C[C@H]1OC(=O)/C=C/[C@@H](O)[C@@H](O)CCCCCCCC[C@@H]1O` has a growth of 71.1%. Work on `COc1ccccc1-n1cnc(N)c1C(=O)c1cc(OC)c(OC)c(OC)c1` yielded a growth of 26.6%. `COc1ccc(/C=C(\C#N)c2cc3ccccc3n2S(C)(=O)=O)cc1` was tested, and the growth was 99.2%. Molecule `Cc1cccc2c1NC(=O)[C@@]21[C@H](C(=O)c2ccccc2)[C@]2(C(=O)Nc3ccccc32)[C@H]2CCCN21` has a growth of 39.8% [100 µM]. In the case of `N=c1ccc2nc3c(cc(N)c4ccccc43)oc-2c1`, the growth is reported as -21.4% (active). `COc1cccc(-c2nn(-c3ccccc3)cc2-c2ccnc(NCCCNS(=O)(=O)c3ccc(Br)cc3)c2)c1` was tested, and the growth was 41.4%. For `Cc1ccc(-c2nn(Cc3cn(-c4cc(C)nc5ccccc45)nn3)c3ncnc(N)c23)cc1`, the growth was -2.48% (active). Molecule `COc1ccc2c(c1)c1nc3cc(C)c(C)cc3nc1n2CCN(C)C` has a growth of 45%. In the case of `CC(=O)n1c(/C(C#N)=C/c2ccc(N(C)C)cc2)cc2ccccc21`, the growth is reported as 2.85% (active). For `C[C@H]1[C@H]2C3=CC[C@@H]4[C@@]5(C)C/C(=C/c6ccco6)C(=O)C(C)(C)[C@@H]5CC[C@@]4(C)[C@]3(C)CC[C@@]2(C(=O)N2CCOCC2)CC[C@@H]1C`, the growth was 94%. `Fc1ccc(Nc2ccc3c(OCCCN4CCOCC4)cccc3n2)cc1F` gave a growth of 69.7%. For `COc1cccc(-c2nn(-c3ccccc3)cc2-c2ccnc(NCCNS(=O)(=O)c3ccc(C(F)(F)F)cc3)c2)c1`, the growth was 4.35% (active). For `Cn1cnc2c1c(=O)n(CCC(=O)Nc1ccc(F)cc1)c(=O)n2C`, the growth was 96.8%. `COCCNC1=C(Cl)C(=O)c2ccccc2C1=O` gave a growth of 81.3%. Molecule `CCCCn1c(-c2ccc(O)cc2)cn2c3c(=O)[nH]c(=O)n(C)c3nc12` has a growth of 75.8%. With `Cc1ccc(N(CC(=O)Nc2ccc(S(=O)(=O)NC3CCN(C)CC3)cc2)S(=O)(=O)c2ccc(Cl)cc2)cc1` the growth was 84.6%. `CC(=O)OC[C@]12CC[C@@H](/C(C)=N/O)[C@@H]1[C@H]1CC[C@@H]3[C@@]4(C)CCCNC(C)(C)[C@@H]4CC[C@@]3(C)[C@]1(C)CC2` showed a growth of 59.3%. `Clc1ccc(Cn2cc(-c3nc4ccc(Br)nc4n3Cc3ccc(Cl)cc3)c3cccnc32)cc1` gave a growth of 76.4%. For `CN1CCN(CCOc2ccc(-c3cnc4c(-c5cccc(F)c5)cnn4c3)cc2)CC1`, the growth was 45.2%. `CN1CCN(c2nc(-c3csc(-c4cccs4)n3)cc3ccccc23)CC1` showed a growth of 10.5%. With `CCN(CC)CCCCCCNc1ccnc2cc(Cl)ccc12` the growth was 118%. In the case of `CCCCCCCC(=O)SCC/C=C/[C@@H]1CC(=O)NCc2cccc(n2)CN(Cc2ccc(Cl)cc2)CC(=O)N[C@@H](C(C)C)C(=O)O1`, the growth is reported as -54% (active). For `c1cc(N2CCCC2)c2nc(-c3[nH]ncc3Nc3ncnc4[nH]ccc34)[nH]c2c1`, the growth was -79.5% (active). In the case of `COc1ccc(C2=NN(c3nc(-c4ccc(OC)cc4)c(C#N)c(=O)n3C)C(=O)CC2)cc1`, the growth is reported as 116%. In the case of `Cc1ccc(S(=O)(=O)Nc2ccc(-c3cc(-c4cccc(F)c4)c(C#N)c(N)n3)cc2)cc1`, the growth is reported as 68.1%. Work on `CC(C)(C)c1ccc(OCCCCCCCN2CCNCC2)cc1` yielded a growth of 79.9%. Work on `COC(=O)CNc1nc(N(C)O)nc(N(C)O)n1` yielded a growth of 34.5%. `COc1cc2ncnc(Nc3ccc(Oc4ccnc(C)c4)c(C)c3)c2cc1NC(=O)CC1CCSS1` (centres undefined) was tested, and the growth was 66.8%. `C=C(C)[C@@H]1CC[C@]2(C)[C@H](CC[C@@H]3[C@H]4[C@H]5OC[C@@]4(CCC5(C)C)CC[C@]32C)[C@@]1(C)CCCN` was tested, and the growth was 118%. In the case of `c1ccc(-c2nc(Nc3ccc(-c4nc5ccccc5[nH]4)cc3)nc(N3CCOCC3)n2)cc1`, the growth is reported as -83.4% (active).
